We go through 40 compounds from PubChem BioAssay.

Calls of active or inactive are those of the source. Cut-off read from the data, not from the text of the source: active = inhibition above about 36%; inactive = the rest.

Broadly, the inhibition is the change of the read-out against control, counted positive when it falls.

The test deals with transactivating tegument protein VP16 (Human herpesvirus 1). Kind of test: VP16 transactivation reporter inhibitors, counter-screen for SRC2 inhibitor project, cell-based, luminescence, single concentration (AID 652007). The note with it: cell-based VP16 transactivation luciferase reporter, at 8.9 µM, active compounds read high.
For `O=C1N(Cc2cccc(Cl)c2)C[C@@H]2C[C@@H](c3cccc4cccnc34)N3CCC[C@@]123`, the inhibition is -2.19% (inactive).
With `CN(Cc1ccc(Cl)cc1)C(=O)CCl`, the inhibition is 29.1% (inactive).
For the compound `O=C(Nc1ccnn1C1CCN(C(=O)c2ccc(Cl)cc2)CC1)C1CC1`, the inhibition is -6.97% (inactive).
As for `Cc1nnc(SCc2nc3sc(C(=O)O)c(C)c3c(=O)[nH]2)s1`, the inhibition is 21.2% (inactive).
Turning to `Nc1ccc(-c2cc3ccccc3c(=O)o2)cc1`, the inhibition was -7.3% (inactive).
Regarding `CCC(C)[C@H](NC(=O)N1CCn2c1nc1ccccc12)C(=O)NCc1ccc(OC)cc1` (stereo not given in full), the inhibition was -13% (inactive).
For the compound `CCCC(CCC)C(=O)Nc1ccc2c(c1)N(C(=O)CN1CCN(C)CC1)c1ccccc1CC2`, the inhibition is -0.11% (inactive).
As to `NCCCCCc1nnc(SCc2ccccc2Cl)o1`, the inhibition is 48.5% (active).
In the case of `O=C(c1c[nH]c2ccccc12)C(Cl)c1ccccc1` (stereo not given) it was 27.7% (inactive).
Take `CN(C)c1ccc(C(C[N+](=O)[O-])c2c(N)n(C)c(=O)n(C)c2=O)c(F)c1C#N` (stereo not given): the inhibition was 6.34% (inactive).
Regarding `COc1ccc(OC)c(NC(=O)COC(=O)CCCN=C2NS(=O)(=O)c3ccccc32)c1`, the inhibition is -0.67% (inactive).
In the case of `O=C(N/N=C/c1coc2ccc(Cl)cc2c1=O)c1ccncc1`, the inhibition is -13.1% (inactive).
In the case of `O=[N+]([O-])c1ccc(Sc2nnnn2-c2ccccc2)nc1` it was 12.5% (inactive); in that of `COc1cccc(CNc2nc(NCC3CC3)nc3ccsc23)c1OC`, -3.78% (inactive); in that of `COc1cc(OC)c2c(-c3cccc(-c4ccc(N(C)C)cc4)c3)cc(=O)oc2c1`, -17.4% (inactive).
For the compound `CC(=O)Nc1nc(-c2ccc3c(c2)CCN3C(=O)C2CC2)c(C)s1`, the inhibition was 13.2% (inactive).
Consider `CCOc1cccc(NC(=O)C2CC(=O)N(c3ccc(F)cc3)C2)c1` (stereo not given), for which the inhibition was 6.75% (inactive).
`COc1ccc(OC)c(CC(=O)Nc2ccc3c(c2)c(=O)n(C)n3Cc2cccc(C(F)(F)F)c2)c1`: the inhibition was -5.16% (inactive).
With `Cc1c(CCC(=O)O)c(=O)oc2cc3oc4c(c3cc12)CCCC4`, the inhibition is 49.3% (active).
For `COc1cc(/C=C/C(=O)c2ccc3c(c2)OCCO3)cc(OC)c1OC`, the inhibition is 5.55% (inactive).
`Cc1ccc2cccc(NS(=O)(=O)c3ccccc3)c2n1`: the inhibition was 75.5% (active).
For `CC(C)C[C@H]1CN(CCCC[C@H]2CNC(=O)C(=O)N2CCc2ccccc2)C(=O)C(=O)N1CCC1CCCCC1`, the inhibition is 10.7% (inactive).
Regarding `CC1=CC(C)(C)Nc2ccc(OC(=O)c3ccco3)cc21`, the inhibition was -20.4% (inactive).
Under `O=C(NCCS(=O)(=O)N1CCN(c2ccc(F)cc2)CC1)c1ccc(Br)o1` stands -22.6% (inactive).
As for `CCCCOc1ccc(C2(C)NC(=O)NC2=O)cc1` (stereo not given), the inhibition is -7.32% (inactive).
For `O=S(=O)(Cc1ccccc1Cl)NCCc1ccc(F)cc1`, the inhibition was -11.3% (inactive).
As to `COC(=O)c1ccc2c(=O)[nH]c(COC(=O)c3[nH]c(C)c(C(C)=O)c3C)nc2c1`, the inhibition was -18.3% (inactive).
In the case of `Cc1ccc(/C=C2\SC(=S)N(CCCC(=O)Nc3ccccc3C(=O)O)C2=O)cc1` it was 40% (active).
For `CC(C)COc1ccc(C(=S)N2CCCC2)cc1`, the inhibition is -1.55% (inactive).
Regarding `COCCN(C(=O)Cc1ccc(S(=O)(=O)N2CCOCC2)s1)c1c(N)n(CC(C)C)c(=O)[nH]c1=O`, the inhibition was 1.4% (inactive).
On to `COc1ccc(CN2C[C@H](COCc3ccccc3)Oc3cccc(N4CCCC4)c3S2(=O)=O)cc1`, for which the inhibition is -11% (inactive).
Consider `COc1ccc2cc3cc(C(=O)Nc4ccc5c(c4)OCO5)oc3nc2c1`, for which the inhibition is -29.9% (inactive).
`O=C(O)CCSc1nc2ccccc2s1`: the inhibition was 40.8% (active).
Take `Nc1nonc1-n1nnc(C(=O)N/N=C/c2ccccc2Br)c1CN1CCCC1`: the inhibition is -7.5% (inactive).
In the case of `Cc1nc(SCc2cccc(C(=O)O)c2)nc2c1CCCC2`, the inhibition is 4.6% (inactive).
In the case of `CCN(CC)C(=O)C1CCCN(c2ncnc3c2cnn3-c2cccc(C)c2)C1` (stereo not given), the inhibition is -13.2% (inactive).
Regarding `O=S(=O)(c1cc(C(F)(F)F)ccc1Cl)N1CCN(c2ncnc3ccccc23)CC1`, the inhibition was 17.2% (inactive).
As for `CC(C)Cc1nnc(NC(=O)CCC(=O)N2CCN(Cc3ccccc3)CC2)s1`, the inhibition is 8.01% (inactive).
Regarding `Cc1c(CCC(=O)N[C@@H](CCCNC(N)=O)C(=O)O)c(=O)oc2cc3oc4c(c3cc12)CCCC4`, the inhibition is 47.2% (active).
As to `COc1cc(/C=C2\COC/C(=C\c3cc(OC)c(OC)c(OC)c3)C2=O)cc(OC)c1OC`, the inhibition was 96.8% (active).
